Source: PubChem BioAssay (Tox21)
Records with an inconclusive call do not appear. Some compounds were tested as several samples or in several runs, with calls that do not always agree. Active and inactive are the calls of the source. Unless noted, the call rests on the fitted dose curve; in most records, active means well fitted curve in the direction sought with a large enough effect in the repeat runs; inconclusive means weak or mixed curves; inactive means no such curve, though single readings can be large; an effect the other way counts as inactive or inconclusive.

Tests used:
[1] = qHTS assay for small molecules that induce genotoxicity in human embryonic kidney cells expressing luciferase-tagged ATAD5 (AID 651632); further: nearly all actives have a fitted effect of over 15% in size; further: potency means the concentration at half of the fitted maximal effect
How it was run: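 Luminescent reporter readout, HEK293T ATAD5-luc line: 16 hr drug exposure (37C, 5% CO2) followed by Amplite, 30 min RT.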

[2] = qHTS assay for small molecule agonists of the p53 signaling pathway - cell viability (AID 651633; calls by dose curve; further: nearly all actives have a fitted effect of over 30% in size; further: potency means the concentration at half of the fitted maximal effect)
How it was run: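 p53RE-bla cells were treated with compound for 16 hours at 37 C. Cytotoxicity was then measured as CellTiter-Glo luminescence after 30 min at room temperature.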

[3] = qHTS assay for small molecules that induce genotoxicity in human embryonic kidney cells expressing luciferase-tagged ATAD5 - cell viability (AID 651634; calls by dose curve; further: nearly all actives have a fitted effect of over 25% in size; further: potency means the concentration at half of the fitted maximal effect)
How it was run: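 Viability read: CellTiter-Fluor fluorescence, 30 min at 37C. Cells: HEK293T, luciferase-tagged ATAD5. Exposure: 15.5 hr, 37C, 5% CO2, compound or DMSO vehicle.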

[4] = qHTS assay for small molecule disruptors of the mitochondrial membrane potential - cell viability (AID 720634; calls by dose curve;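 further: human HepG2 liver cancer cells; series mostly up to about 83 µM; nearly all actives have a fitted effect of over 20% in size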)
How it was run: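 HepG2, 1 hr compound, 37 C. ATP luminescence via CellTiter-Glo, 30 min RT, same well as m-MPI.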

[5] = qHTS assay to test for compound auto fluorescence at 590 nm (red) in HepG2 cells (AID 720674)
How it was run: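 Fluorescence at 590 nm emission following 540 nm excitation was recorded from HepG2 wells one hour after compound transfer, with DMSO-only wells as vehicle and Rose Bengal sodium equivalency as the scale.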

[6] = qHTS assay to test for compound auto fluorescence at 535 nm (green) in HepG2 cells (AID 720675)
[7] = qHTS assay to test for compound auto fluorescence at 460 nm (blue) in HEK293 cells (AID 720678)
How it was run: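 Measured: blue fluorescence (Ex 405/Em 460 nm) of compound-treated HEK293 cells, incubated overnight at 37C with 5% CO2 and scaled to triamterene equivalents.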

[8] = qHTS assay to test for compound auto fluorescence at 590 nm (red) in HEK293 cells (AID 720679)
How it was run: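 Using HEK293 cells at 2,000 per well, the screen added 23 nL of each compound after cell attachment and incubated overnight (37C, 5% CO2). The plate reader then captured red-label fluorescence, Ex/Em 540/590nm.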

[9] = qHTS assay to test for compound auto fluorescence at 535 nm (green) in HEK293 cells (AID 720680)
[10] = qHTS assay to test for compound auto fluorescence at 460 nm (blue) in HEK293 cell free culture (AID 720681)
How it was run: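 Compounds were added to cell-free DMEM with 10% FBS and fluorescence read directly. The blue channel used 405 nm excitation and 460 nm emission, with triamterene as the reference fluorophore.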

[11] = qHTS assay to test for compound auto fluorescence at 535 nm (green) in HEK293 cell free culture (AID 720682)
How it was run: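 Compounds were pin-transferred into cell-free DMEM with 10% FBS, and green fluorescence was read at excitation 485 nm and emission 535 nm. Intensities were expressed as fluorescein-equivalent values.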

[12] = qHTS assay to test for compound auto fluorescence at 590 nm (red) in HEK293 cell free culture (AID 720683)
How it was run: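 Cell-free wells of DMEM with 10% FBS received compound, and intrinsic fluorescence was read at excitation/emission 540/590 nm. Values expressed as equivalence to Rose Bengal sodium.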

[13] = qHTS assay to test for compound auto fluorescence at 590 nm (red) in HepG2 cell free culture (AID 720684)
How it was run: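 Compounds are added to culture medium (MEM, 10% FBS) lacking cells, then fluorescence is read at excitation 540 nm, emission 590 nm, with Rose Bengal sodium as the equivalency standard.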

[14] = qHTS assay to test for compound auto fluorescence at 460 nm (blue) in HepG2 cell free culture (AID 720685)
How it was run: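 Compound (23 nL) or DMSO pinned into cell-free MEM with 10% FBS; blue fluorescence read at 405/460 nm excitation/emission, expressed as auto-fluorescence equivalency to triamterene.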

[15] = qHTS assay to test for compound auto fluorescence at 460 nm (blue) in HepG2 cells (AID 720687)
How it was run: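 HepG2 cells in MEM with 10% FBS, attached overnight at 37 C, were exposed to compound or DMSO for 1 hr at 37 C, 5% CO2. Blue fluorescence was read at 405/460 nm, with triamterene as reference fluorophore.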

[16] = biological target: Glucocorticoid receptor (Homo sapiens) (UniProt P04150); assay: qHTS assay to identify small molecule agonists of the glucocorticoid receptor (GR) signaling pathway (AID 720691; active means well fitted activation curve with a large enough effect in the signal ratio in the repeat runs, not every such curve was filed as active; the % refers to the signal ratio)
Chain of Glucocorticoid receptor (Homo sapiens) (P04150 whole entry, looked up): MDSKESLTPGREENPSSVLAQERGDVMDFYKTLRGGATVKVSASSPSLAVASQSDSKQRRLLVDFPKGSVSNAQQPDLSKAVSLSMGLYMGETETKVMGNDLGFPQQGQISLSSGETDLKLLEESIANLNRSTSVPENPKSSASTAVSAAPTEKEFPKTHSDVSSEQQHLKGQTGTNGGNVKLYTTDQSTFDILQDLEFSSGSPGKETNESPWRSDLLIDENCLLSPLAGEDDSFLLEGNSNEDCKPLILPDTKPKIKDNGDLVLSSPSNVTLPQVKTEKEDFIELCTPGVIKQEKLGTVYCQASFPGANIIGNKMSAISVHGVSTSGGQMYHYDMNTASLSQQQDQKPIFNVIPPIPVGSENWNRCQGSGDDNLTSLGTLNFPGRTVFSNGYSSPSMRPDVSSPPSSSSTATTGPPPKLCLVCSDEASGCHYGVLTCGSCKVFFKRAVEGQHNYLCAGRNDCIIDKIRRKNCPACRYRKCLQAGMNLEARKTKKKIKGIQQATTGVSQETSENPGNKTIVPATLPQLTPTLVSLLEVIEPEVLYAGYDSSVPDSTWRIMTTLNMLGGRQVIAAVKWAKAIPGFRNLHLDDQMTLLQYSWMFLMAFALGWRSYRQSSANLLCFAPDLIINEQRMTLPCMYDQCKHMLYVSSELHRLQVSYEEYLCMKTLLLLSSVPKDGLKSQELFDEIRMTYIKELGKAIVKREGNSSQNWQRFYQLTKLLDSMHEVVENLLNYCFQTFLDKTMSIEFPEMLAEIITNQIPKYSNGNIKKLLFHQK
How it was run: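 qHTS in GR-bla HeLa cells: 4 h settling at 37 C/5% CO2, 18 h compound incubation at 37 C, 2 h LiveBLAzer B/G FRET substrate at room temperature, fluorescence intensity measured.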

[17] = biological target: Glucocorticoid receptor (Homo sapiens) (UniProt P04150); assay: qHTS assay to identify small molecule antagonists of the glucocorticoid receptor (GR) signaling pathway (AID 720692; active means well fitted inhibition curve with a large enough effect in the signal ratio in the repeat runs, not every such curve was filed as active; the % refers to the signal ratio; further: potency means the concentration at half of the fitted maximal effect)
How it was run: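 Inhibition of glucocorticoid signalling is measured in HeLa cells with a GRE-controlled beta-lactamase reporter; cells are co-treated with compound and 5 nM dexamethasone (final) for 18 h before FRET substrate readout.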

[18] = qHTS assay for small molecule disruptors of the mitochondrial membrane potential (AID 720635); further: potency means the concentration at half of the fitted maximal effect
How it was run: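 HepG2 cells exposed to compound 1 hr at 37C, then Mito-MPS dye 30 min. Ratio read of aggregate (540/590 nm) versus monomer (490/535 nm) fluorescence.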

[19] = qHTS assay to test for compound auto fluorescence at 535 nm (green) in HepG2 cell free culture (AID 720686)
On the % scale 0 is the no-effect control and ±100 the full control effect.

C=CC(=O)OCCOC(=O)C=C
active: Potency [1] 21.7 µM | Potency [3] 61.1 µM
inactive: Potency [2] | Potency [4] | Potency [5] | Potency [6] | Potency [7] | Potency [8] | Potency [9] | Potency [10] | Potency [11] | Potency [12] | Potency [13] | Potency [14] | Potency [15] | Potency [16]

CCN(CC)C(=O)c1cc(S(=O)(=O)Cc2ccccc2)c(N2CCC(c3ccccc3)CC2)cc1N(CC)CCN(C)C
21.3 µM (active) and inactive: Potency [17]
active: Potency [2] 29.8 µM | Potency [3] 29.8 µM
inactive: Potency [1] | Potency [5] | Potency [6] | Potency [7] | Potency [8] | Potency [9] | Potency [10] | Potency [11] | Potency [12] | Potency [13] | Potency [14] | Potency [15] | Potency [16]

O=C(Nc1ccc2c(O)c(N=Nc3ccc(N=Nc4ccc(S(=O)(=O)O)cc4)cc3)c(S(=O)(=O)O)cc2c1)c1ccccc1
inactive: Potency [1] | Potency [2] | Potency [4] | Potency [5] | Potency [6] | Potency [7] | Potency [8] | Potency [9] | Potency [10] | Potency [11] | Potency [12] | Potency [15]
active: Potency [3] 48.6 µM

CC(N=C(NC#N)Nc1ccncc1)C(C)(C)C (stereo not drawn)
inactive: Potency [1] | Potency [3] | Potency [4] | Potency [18] | Potency [5] | Potency [6] | Potency [8] | Potency [9] | Potency [10] | Potency [11] | Potency [12] | Potency [13] | Potency [14] | Potency [19] | Potency [15] | Potency [16] | Potency [17]

O=C(O)c1cc(-c2ccc(F)cc2F)ccc1O
active: Potency [18] 11.4 µM
inactive: Potency [1] | Potency [2] | Potency [3] | Potency [4] | fluorescence, relative to Rose Bengal [5] 0.164% [at 18.6 µM] | fluorescence, % of triamterene [7] -0.0352% [at 18.6 µM] | fluorescence, % of fluorescent control [8] -0.141% [at 18.6 µM] | fluorescence, % of fluorescein [9] 0.0391% [at 18.6 µM] | fluorescence, % of fluorescent control [10] 0.0528% [at 18.6 µM] | activity change [11] -0.026% [at 18.6 µM, stronger effect = higher value] | fluorescence, % of fluorescent control [12] -0.0186% [at 18.6 µM] | fluorescence, % of fluorescent control [14] -0.0315% [at 18.6 µM] | fluorescence, % of fluorescent control [15] -0.098% [at 18.6 µM] | Potency [16]

OCCN1CCN(CCCN2c3ccccc3Sc3ccc(C(F)(F)F)cc32)CC1
active: Potency [2] 26.6 µM
inactive: Potency [1] | Potency [4] | Potency [5] | Potency [7] | Potency [8] | Potency [9] | Potency [10] | Potency [11] | Potency [12] | Potency [14] | Potency [19] | Potency [15] | Potency [16]

CCOc1ccc2ccccc2c1C(=O)N[C@@H]1C(=O)N2[C@@H]1SC(C)(C)[C@@H]2C(=O)O
inactive: Potency [1] | Potency [3] | Potency [4] | Potency [18] | fluorescence, relative to Rose Bengal [5] 0.528% [at 18.6 µM] | fluorescence, % of fluorescein control [6] -0.0692% [at 18.6 µM] | fluorescence, % of triamterene [7] 0.458% [at 18.6 µM] | fluorescence, % of fluorescent control [8] 0.326% [at 18.6 µM] | fluorescence, % of fluorescein [9] 0.0057% [at 18.6 µM] | fluorescence, % of fluorescent control [10] 0.309% [at 18.6 µM] | activity change [11] 0.0527% [at 18.6 µM, stronger effect = higher value] | fluorescence, % of fluorescent control [12] 0.0898% [at 18.6 µM] | fluorescence, % of Rose Bengal [13] -0.0711% [at 18.6 µM] | fluorescence, % of fluorescent control [14] 0.462% [at 18.6 µM] | fluorescence, % of fluorescein control [19] 0.0405% [at 18.6 µM] | fluorescence, % of fluorescent control [15] 0.172% [at 18.6 µM] | Potency [16]
